This note sets out measurements from PubChem BioAssay (Tox21).

“And” between values parts separate entries of the source, which are not always exact repeats. Identical values can stand only once. Records with an inconclusive call do not appear. The source holds several records for some structures; these can differ, active in one and inactive in another. The source made the active and inactive calls. Calls follow the shape of the dose curve; as a rule, active = well fitted cell-killing curve with a large enough effect in the repeat runs; inconclusive = weak or mixed curves, or effect the other way; inactive = no such curve, though single readings can be large or run the other way.
% is scaled to controls: 0 for no effect and ±100 for the full control effect; potency is read from the fitted curve at half-maximal effect.

The nature of the test: qHTS assay to identify small molecule antagonists of the thyroid receptor (TR) signaling pathway - cell viability counter screen (AID 743064). Also: nearly all actives have a fitted effect of over 50% in size. As to conditions: GH3.TRE-Luc viability, CellTiter-Fluor, 24 h; series mostly up to 70.3 µM; activity change, negative = cytotoxic: at the top concentration. An excerpt: National Center for Advancing Translational Sciences [NCATS]
NIH Chemical Genomics Center [NCGC]
U.S. Environmental Protection Agency [EPA]
National Institutes of Environmental Health Sciences [NIEHS]
National Toxicology Program [NTP]
U.S. Food and Drug Administration [FDA]
Thyroid receptor (TR), a nuclear hormone receptor, plays an important role in development, proliferation, differentiation, metabolism, brain function, and cardiovascular system. […] To profile the Tox21 10K compound library in TR signaling, a cell-based GH3-TRE-Luc assay (GH3.TRE-Luc cell line, developed by the laboratory of Dr. Albertinka J. Murk, Wageningen University) was used to measure the inhibition of TR. GH3 (rat pituitary tumor) cells stably expressing a TR activity sensor consisting of two TR response elements and a luciferase reporter gene. The cytotoxicity of the Tox21 compound library against the GH3.TRE-Luc cell line was tested in parallel by measuring the cell viability using CellTiter-Fluor assay (Promega, Madison, WI) in the same wells.
Tox21 Assay Protocol Summary:
GH3.TRE-Luc cells were dispensed at 1500 cells/4 uL/well into 1536-well white solid bottom plates using a Multidrop Combi dispenser (Thermo Fisher Scientific Inc., Waltham, MA). After the assay plates were incubated at 37 C for 4 hours, 23 nL of library compound or DMSO controls was transferred to the assay plates by a pintool station (Kalypsys, San Diego, CA), followed by addition of 1 ul of T3 (1 nM, final concentration in the wells) to stimulate TR transactivation. The assay plates were incubated at 37 C for 23.5 h, and then 1 uL of CellTiter-Fluor reagent (Promega, Madision, WI) of measuring cytotoxicity was added to each well using a Bioraptr Flying Reagent Dispenser (FRD) workstation (Beckman Coulter, Indianapolis, IN, USA). The plates were incubated at 37C and 5% CO2 for additional 30 min, and fluorescence intensity was measured by a ViewLux plate reader (PerkinElmer, Shelton, CT).
Background: Quantitative high-throughput screening tests each substance at several concentrations.
Regarding `O=C(c1ccc(O)cc1O)c1ccc(O)cc1O`, the “activity change, negative = cytotoxic” value is -13.5% (inactive). Same read-out and setting: then `O=C1CCCc2c1cc1ccc3cccc4ccc2c1c34`, with 12.2% [at 95 µM] (inactive). Turning to `Cc1c(C)c2c(c(C)c1OC(=O)CCC(=O)O)CC[C@@](C)(CCC[C@H](C)CCC[C@H](C)CCCC(C)C)O2`, the Potency is 23.7 µM (active).

As for `CCCCCCCC/C=C\CCCCCCCCOCCO`, the Potency was 25.1 µM (active). On to `O=c1c(-c2ccccc2)c1-c1ccccc1`, for which the Potency is 5.96 µM (active). Regarding `Nc1ccc(N)c2ccccc12`, the Potency is 30.6 µM (active).

Take `Cc1cccc(CN2CCN(C(c3ccccc3)c3ccc(Cl)cc3)CC2)c1` (stereo not given): the Potency was 12.7 µM (active). For the compound `CCOC(=O)O[C@]1(C(=O)OCCl)CC[C@H]2[C@@H]3CCC4=CC(=O)C=C[C@]4(C)[C@H]3[C@@H](O)C[C@@]21C`, the “activity change, negative = cytotoxic” value is 14.8% (inactive). Turning to `CC(C)(C)CC(C)(C)c1ccc(O)c(Cc2ccc(Cl)cc2Cl)c1`, the Potency is 6.68 µM (active). The same measure, in the same setting: then `CC(C)(C)NC(=O)[C@@H]1C[C@@H]2CCCC[C@@H]2CN1C[C@@H](O)[C@H](Cc1ccccc1)NC(=O)[C@H](CC(N)=O)NC(=O)c1ccc2ccccc2n1`, with 13.3 µM (active) and 24.7 µM (active). With `NC(=NCCCCCCN=C(N)/N=C(\N)Nc1ccc(Cl)cc1)/N=C(\N)Nc1ccc(Cl)cc1`, the Potency is 8.56 µM (active) [middle of 5 runs]. Regarding `ON=C1CCCC1`, the “activity change, negative = cytotoxic” value is 7.71% [at 95 µM] (inactive). Regarding `Cc1ccc(-n2nc(C(C)(C)C)cc2NC(=O)Nc2ccc(OCCN3CCOCC3)c3ccccc23)cc1`, the “activity change, negative = cytotoxic” value is -21.7% (inactive). In the case of `NNc1nc(-c2ccccc2)cs1`, the Potency was 31.5 µM (active).

For `CC1=C(C(=O)OC(C)C)C(c2cccc([N+](=O)[O-])c2)C(C(=O)OC2CN(C(c3ccccc3)c3ccccc3)C2)=C(N)N1` (stereo not given), the Potency is 2.98 µM (active). Still for that read-out and setting: then `COc1ccc(C(=O)/C(Br)=C\C(=O)O)cc1`, with 21.7 µM (active).

Regarding `Cc1cc(O)c(C(C)(C)C)cc1Sc1cc(C(C)(C)C)c(O)cc1C`, the Potency is 3.43 µM (active). In the case of `Cc1ccc2oc(CN(Cc3ccccc3)C(=O)Nc3c(F)cc(F)cc3F)c(-c3ccc(Cl)cc3)c2c1`, the “activity change, negative = cytotoxic” value is -2.44% (inactive). As to `CCC(N)(CO)CO`, the “activity change, negative = cytotoxic” value is 13.2% [at 95 µM] (inactive).

With `O=c1[nH]cnc2nc[nH]c12`, the “activity change, negative = cytotoxic” value was 18.1% (inactive). In the case of `Clc1ccc2n[nH]nc2c1`, the “activity change, negative = cytotoxic” value was 19.2% (inactive). Turning to `CCOC(=O)O[C@H](C)OC(=O)c1ccc2c(c1)cc(C(=O)NC1CCN(C(C)C)CC1)n2Cc1cc(-c2ccc(Cl)s2)on1`, the Potency was 5.09 µM (active).

Consider `Oc1cccc2cc3cccc(O)c3c(O)c12`, for which the “activity change, negative = cytotoxic” value was -1.72% [at 95 µM] (inactive).

Consider `CSc1cnc(C)cn1`, for which the “activity change, negative = cytotoxic” value is 2.2% [at 95 µM] (inactive). With `CCCCCCCCOC(=O)c1ccc(O)cc1`, the Potency is 61.1 µM (active).

For the compound `Clc1ccc2cc3ccccc3cc2c1`, the “activity change, negative = cytotoxic” value was -2.37% (inactive). For `O=C1c2c(O)ccc(Nc3ccc(CCO)cc3)c2C(=O)c2c([N+](=O)[O-])ccc(O)c21`, the Potency was 61.1 µM (active). On the same count and under the same terms, then `Cc1ccc(O)c(C(C)(C)C)c1`, with 17.2 µM (active) and inactive; and `CCCCCCCCCCCCCC[P+](CCCC)(CCCC)CCCC` (tested in a mixture with another compound), with 4.35 µM (active); and `On1ccccc1=S`, with 1.52 µM (active). For `CC/C(=C(\c1ccc(O)cc1)c1ccc(OCCN(C)C)cc1)c1ccccc1`, the Potency is 5.46 µM (active). Same read-out and setting: with `COc1cc(-c2nc(NC(=O)c3cc4cc(C)cc(C)c4n3CC(=O)O)sc2CCC2CCCCC2)c(OC)cc1Cl` the figure was 12.5 µM (active); with `CCN(CCC#N)c1ccc(N=Nc2c(Cl)cc([N+](=O)[O-])cc2Cl)cc1`, 24.3 µM (active); with `CCCCCCCCCCCCCCCCCC[N+](C)(C)Cc1ccccc1`, 11 µM (active).

Regarding `CCN(Cc1cccnc1)C(=O)c1cccc(Cl)c1[C@]1(C)C(=O)N(Cc2ccc(OC)cc2OC)c2ccc(Cl)cc21`, the Potency is 4.54 µM (active).

As to `COc1cccc2c1C(=O)c1c(O)c3c(c(O)c1C2=O)C[C@@](O)(C(=O)CO)C[C@@H]3O[C@H]1C[C@H](N)[C@H](O[C@@H]2CCCCO2)[C@H](C)O1`, the Potency was 1.68 µM (active). Regarding `C=CC(=O)OCCn1c(=O)n(CCOC(=O)C=C)c(=O)n(CCOC(=O)C=C)c1=O`, the Potency was 5.45 µM (active). The same measure, in the same setting: with `Oc1ccc(N=Nc2ccccc2)cc1` the figure was 49.2 µM (active). With `NC(=O)NS(=O)(=O)c1ccc(N)cc1`, the “activity change, negative = cytotoxic” value is 0.255% (inactive).

On to `Cc1cc(CCN2CCN(c3nsc4ccccc34)CC2)cc2c1NC(=O)CC2(C)C`, for which the Potency is 43.3 µM (active).
